Hit rate of the full screen: of about 300,000 compounds, about 37,000 (12%) were called active. This is one part of a sample in which actives are shown more often than they occur. A number with no mark means an inactive call. Rule as the data show it: active = max response mostly above about 13% (no sharp cut-off); inactive = mostly below about 14%.

The record followed here is PubChem BioAssay AID2314 (National Center for Advancing Translational Sciences (NCATS), 2010).

A short description of this assay: Cycloheximide Counterscreen for Small Molecule Inhibitors of Shiga Toxin. Also: read at 38.3 µM for the half of the compounds with a filed dose; 0% is about no effect. The settings on record: cell reporter, cycloheximide protein synthesis inhibition counterscreen; stronger effect = higher value.
For the molecule `CC(=O)c1ccc(OCC(O)CN2CCN(S(=O)(=O)c3cccc(Br)c3)CC2)cc1` (centres undefined), the max response is -0.615%.
With `CC(=O)OCc1cc2cc(C)ccc2[nH]c1=O` the figure was -2.45%.
Regarding `CCCSc1nsc(N)n1`, the max response is 22.8% (active).
`CCN(CCNC(=O)C1=C(C)C(=O)OC12CCC(C)CC2)c1ccccc1` (centres undefined): the max response was 3.3%.
Consider `CCc1ccc(S(=O)(=O)N/N=C\c2ccc([N+](=O)[O-])o2)cc1`, for which the max response was 5.73%.
For the molecule `COc1cccc2cc(C(=O)NCc3ccc(C)cc3)c(=N)oc12`, the max response is 3.84%.
For `Cn1c(Nc2ccccc2)cc(=O)n(C)c1=O`, the max response is -4.74%.
With `Cc1cccc(N2C(=O)c3cccnc3C2=O)c1` the figure was 7.77%.
`COc1ccc(NCCc2ccccn2)cc1`: the max response is 30.6% (active).
As for `CCN(C(=O)c1cc([N+](=O)[O-])ccc1NCc1cccnc1)c1ccccc1`, the max response is -3.46%.
Regarding `C[C@@]12C(=O)N(c3cccc(Br)c3)C(=O)N1[C@H](c1ccc(Cl)cc1)[C@@H]1C(=O)N(C3CCCCC3)C(=O)[C@@H]12`, the max response was -2.82%.
As to `CN(C)c1nc(NN)nc(Nc2ccc(F)cc2)n1`, the max response is -3.59%.
For `CC(C)=CCN1CCN(CCCc2ccccc2)CC1CCO` (centres undefined), the max response was -0.846%.
Turning to `O=C(Nc1ccccc1F)c1ccc2c(c1)OCO2`, the max response is 41.4% (active).
As to `O=c1oc2cc(O)ccc2cc1-c1ccc(F)cc1`, the max response is 43.3% (active).
Consider `CCC(C(=O)NC1CCCCC1)N(C(=O)c1snc(C(N)=O)c1N)c1ccc(OC)cc1OC` (centres undefined), for which the max response is -5.48%.
On to `CCOC(=O)C1(Cc2ccccc2C)CCCN(C(=O)c2ccc(COC)o2)C1` (centres undefined), for which the max response is 35.6% (active).
Take `CC(Nc1nc(C(F)(F)F)nc2ccccc12)c1cccs1` (centres undefined): the max response is -5.02%.
Consider `COc1cc(OC)cc(-c2nc(=S)n3ccsc3n2)c1`, for which the max response is -1.36%.
In the case of `Cc1cccc(N(C)C(=O)CN2C(=O)COc3ccc(S(=O)(=O)N4CCCCCC4)cc32)c1`, the max response was -2.56%.
`Cc1ccc(C)c(S(=O)(=O)Nc2cccc(-n3cnnn3)c2)c1`: the max response is -4.16%.
With `O=C(O)c1cccc(S(=O)(=O)Nc2ccc(O)cc2Sc2nc3ccccc3s2)c1`, the max response is 4.69%.
For `COc1cccc(NC(=O)C2CCCN(c3ncnc4c3nc3n4CCCCC3)C2)c1` (centres undefined), the max response is 9.28%.
Regarding `Cc1ccc(C(CNC(=O)Nc2cccc(C)c2)N2CCN(C)CC2)cc1` (centres undefined), the max response is -4.7%.
